# PubChem BioAssay (EPA / NIEHS)
# Several values for one entry are separate records, joined by “and”; a condition that tells them apart may be missing. Identical values can stand only once. Inconclusive results are not listed. Some compounds were tested as several samples or in several runs, with calls that do not always agree. Activity calls are given as the source filed them. Rule for the calls, unless noted: active = hit-call score of the fitted dose curve at least 0.9, where 1 is the maximum; inconclusive = response in the unintended direction; inactive = score below 0.9.
# Legend:
# [1] = Tanguay_ZF_120hpf_AXIS_legacy: (Legacy) Oregon State University Tanguay Lab 120 Hour Post-fertilization zebrafish Assay for Body Axis Malformation (AID 2283635);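 for AC50: potency for an increased fraction of larvae scored with body axis malformation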
# Outline: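 Binary scoring of axis defects at 120 hpf under brightfield, fitted positive versus DMSO. Tropical 5D embryos, chorion removed by pronase at 4 hpf, were singly exposed in sealed, dark plates at 28C from 6 hpf; DMSO 0.64% final.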
# [2] = Tanguay_ZF_120hpf_SNOU_legacy: (Legacy) Oregon State University Tanguay Lab 120 Hour Post-fertilization zebrafish Assay for Snout Malformation (AID 2283637)
# Outline: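 Binary snout-malformation call at 120 hpf in wild-type 5D embryos, chorion removed by pronase, under static exposure from 6 hpf at 28C (0.64% DMSO). Embryos dying by 24 or 120 hpf excluded.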
# [3] = Tanguay_ZF_120hpf_JAW_legacy: (Legacy) Oregon State University Tanguay Lab 120 Hour Post-fertilization zebrafish Assay for Jaw Malformation (AID 2283638);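 for AC50: active means more embryos with jaw malformation than DMSO controls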
# Outline: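 Binary jaw-malformation call at 120 hpf by brightfield microscopy. Embryos (Tropical 5D strain, chorion removed at 4 hpf) were dosed statically at 6 hpf, one per well, at 28C with 0.64% DMSO. Embryos that died were not scored.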
# [4] = Tanguay_ZF_120hpf_OTIC_legacy: (Legacy) Oregon State University Tanguay Lab 120 Hour Post-fertilization zebrafish Assay for Otic Vesicle Malformation (AID 2283639)
# Outline: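 Binary scoring of otic vesicle defects at 120 hpf in zebrafish (Tropical 5D) held under static exposure at 28C, sealed and shaded, with final DMSO 0.64%. Embryos dying by 24 or 120 hpf excluded; fitted positively against DMSO.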
# [5] = Tanguay_ZF_120hpf_PFIN_legacy: (Legacy) Oregon State University Tanguay Lab 120 Hour Post-fertilization zebrafish Assay for Pectoral Fin Malformation (AID 2283648);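 note: each larva judged yes or no for fin defect by brightfield with dead larvae skipped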
# Outline: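 Pectoral fin malformation was recorded as a binary endpoint at 120 hpf in wild-type Tropical 5D larvae, which had been dechorionated and exposed statically from 6 hpf at 28C in 0.64% DMSO. Dead embryos were excluded.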
# [6] = Tanguay_ZF_120hpf_CFIN_legacy: (Legacy) Oregon State University Tanguay Lab 120 Hour Post-fertilization zebrafish Assay for Caudal Fin Malformation (AID 2283649)
# Outline: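 Binary brightfield scoring of caudal fin defects at 120 hpf after static, light-shielded exposure at 28C from 6 hpf. Tropical 5D embryos, chorion removed with pronase at 4 hpf, final DMSO 0.64%.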
# [7] = Tanguay_ZF_120hpf_PIG_legacy: (Legacy) Oregon State University Tanguay Lab 120 Hour Post-fertilization zebrafish Assay for Pigmentation Malformation (AID 2283650)
# Outline: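 Pigment malformation recorded as a binary call at 120 hpf in zebrafish (Tropical 5D) exposed singly from 6 hpf after pronase dechorionation. Static, sealed, 28C exposure, 0.64% DMSO; mortality excludes scoring; positive-direction fit against DMSO.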
# [8] = Tanguay_ZF_120hpf_SWIM_legacy: (Legacy) Oregon State University Tanguay Lab 120 Hour Post-fertilization zebrafish Assay for Swim Bladder Malformation (AID 2283654);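 note: swim bladder malformation in each larva scored yes or no under brightfield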
# Outline: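 Scoring is binary for swim bladder defects at 120 hpf, by brightfield inspection of zebrafish larvae. Embryos were exposed singly from 6 hpf after pronase dechorionation, at 28C with 0.64% DMSO; mortality excluded scoring.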
# [9] = Tanguay_ZF_120hpf_TRUN_legacy: (Legacy) Oregon State University Tanguay Lab 120 Hour Post-fertilization zebrafish Assay for Truncated Body (AID 2283655)
# Outline: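 Binary presence/absence of truncated body is recorded at 120 hpf by brightfield, with non-mortality endpoints skipped after death. Exposure is static from 6 hpf in sealed dark plates at 28C, using dechorionated wild-type zebrafish, 0.64% DMSO.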
# [10] = read-out: xenobiotic metabolism (CYP1A1), CYP1A1 (gene 1543); assay: CLD_CYP1A1_6hr: CellzDirect (CLD) Gene Expression Assay for xenobiotic metabolism (CYP1A1) at 6 hours (AID 2283661);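 for AC50: potency for transcript induction above DMSO vehicle baseline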
# Outline: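 Read-out 6 h post-dose: qNPA chemiluminescent quantitation of transcript induction against 0.2% DMSO. Cells were cultured primary human hepatocytes from two separate donor preparations; phase-contrast morphology annotated apparent cytotoxicity.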
# [11] = system: Thyroperoxidase (TPO), gene 54314; assay: CCTE_Simmons_AUR_rTPO: CCTE's Amplex UltraRed Assay for Thyroperoxidase (TPO) Inhibition, Simmons Lab (AID 2283662);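 for AC50: potency for loss of signal meaning inhibition of peroxidase activity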
# Outline: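 Cell-free peroxidase activity assay using rat thyroid gland microsomes with excess H2O2 (300 uM) and 25 uM Amplex UltraRed. Compounds tested from 5 nM to 87.5 uM; fluorescence measured after 30 min at 37C, analysed relative to DMSO baseline.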
# [12] = read-out: xenobiotic metabolism (CYP1A2), CYP1A2 (gene 1544); assay: CLD_CYP1A2_6hr: CellzDirect (CLD) Gene Expression Assay for xenobiotic metabolism (CYP1A2) at 6 hours (AID 2283663);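 for AC50: potency is for induction meaning a rise in mRNA above DMSO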
# Outline: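 mRNA levels quantified by quantitative nuclease protection assay with chemiluminescence, 6 h after dosing human primary hepatocyte cultures (two donors) across several concentrations, vehicle 0.2% DMSO. Induction fitted upward versus DMSO; phase-contrast cytotoxicity annotated.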
# [13] = Tanguay_ZF_120hpf_PE_legacy: (Legacy) Oregon State University Tanguay Lab 120 Hour Post-fertilization zebrafish Assay for Pericardial Edema (AID 2283640)
# Outline: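 Scoring was binary, by brightfield microscopy at 120 hpf, and skipped where mortality occurred. Wild-type embryos were kept under sealed, foil-covered static exposure at 28C in 0.64% (vol/vol) DMSO.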
# [14] = read-out: solute carrier (SLC22A6), SLC22A6 (gene 9356); assay: LTEA_HepaRG_SLC22A6: Life Technologies and Expression Analysis (LTEA) Assay for solute carrier (SLC22A6) using HepaRG (AID 2283653; active = hit-call score of the fitted dose curve at least 0.9, where 1 is the maximum; inactive = score below 0.9); settings: mRNA level, 48 h; actives raise or lower the signal
# Outline: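 SLC22A6 transcript was measured by TaqMan qRT-PCR, normalized to three housekeeping genes, after 48 h duplicate exposure of HepaRG cells (100 uM top, half-log steps, 0.5% DMSO); bidirectional fit against vehicle.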
# [15] = read-out: solute carrier (SLC10A1), SLC10A1 (gene 6554); assay: LTEA_HepaRG_SLC10A1: Life Technologies and Expression Analysis (LTEA) Assay for solute carrier (SLC10A1) using HepaRG (AID 2283657; active = hit-call score of the fitted dose curve at least 0.9, where 1 is the maximum; inactive = score below 0.9); settings: mRNA level, 48 h; actives raise or lower the signal
# Outline: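 SLC10A1 transcript measured by TaqMan qRT-PCR, housekeeping-normalised, after 48 h chemical treatment of human HepaRG cells. Eight concentrations (half-log, max 100 uM, 0.5% DMSO vehicle) in duplicate; fitted bidirectionally against DMSO baseline.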
# [16] = read-out: matrix metalloproteinase-1 (MMP1), MMP1 (gene 4312); assay: LTEA_HepaRG_MMP1: Life Technologies and Expression Analysis (LTEA) Assay for matrix metalloproteinase-1 (MMP1) using HepaRG (AID 2283658; active = hit-call score of the fitted dose curve at least 0.9, where 1 is the maximum; inactive = score below 0.9); settings: mRNA level, 48 h; actives raise or lower the signal
# Outline: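 qRT-PCR (TaqMan, Fluidigm arrays) of MMP1 transcript, normalized against three housekeeping genes and fitted in both directions relative to 0.5% DMSO vehicle. Human HepaRG cultures received duplicate 48 h exposures across 8 points, highest 100 uM with half-log steps.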
# [17] = read-out: ABC Transporter (ABCB1), ABCB1 (gene 5243); assay: CLD_ABCB1_6hr: CellzDirect (CLD) Gene Expression Assay for ABC Transporter (ABCB1) at 6 hours (AID 2283659);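 note: hits raise ABCB1 transcript above the DMSO vehicle baseline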
# Outline: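 ABCB1 transcript measured by quantitative nuclease protection assay, chemiluminescent read-out, 6 h after dosing human hepatocyte cultures (0.2% DMSO vehicle, daily redosing). Activity fitted as increase over DMSO baseline; cytotoxicity flagged by phase-contrast morphology.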
# [18] = read-out: Broad substrate specificity ATP-binding cassette transporter ABCG2 (Homo sapiens) (UniProt Q9UNQ0); assay: CLD_ABCG2_6hr: CellzDirect (CLD) Gene Expression Assay for ABC Transporter (ABCG2) at 6 hours (AID 2283660)
# Outline: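 ABCG2 mRNA induction measured by qNPA chemiluminescence in human primary hepatocyte cultures, 6 h post-dose. Chemicals tested at several concentrations against a 0.2% DMSO vehicle; positive-direction fit relative to DMSO.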
# [19] = Tanguay_ZF_120hpf_EYE_legacy: (Legacy) Oregon State University Tanguay Lab 120 Hour Post-fertilization zebrafish Assay for Eye Malformation (AID 2283636);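 note: binary presence or absence of eye malformation scored by brightfield in 120 hpf larvae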
# Outline: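 Binary brightfield scoring of eye defects at 120 hpf after static exposure from 6 hpf of single pronase-dechorionated wild-type embryos (28C, 0.64% DMSO). Non-mortality endpoints omitted where embryos died; fit vs DMSO.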
# [20] = read-out: kallikrein-3 (KLK3), KLK3 (gene 354); assay: LTEA_HepaRG_KLK3: Life Technologies and Expression Analysis (LTEA) Assay for kallikrein-3 (KLK3) using HepaRG (AID 2283652; active = hit-call score of the fitted dose curve at least 0.9, where 1 is the maximum; inactive = score below 0.9); settings: mRNA level, 48 h; actives raise or lower the signal
# Outline: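 KLK3 transcript levels were measured by TaqMan qRT-PCR with normalisation to three housekeeping genes. HepaRG cultures received chemicals for 48 h at up to 100 uM (half-log, 8 points, 0.5% DMSO vehicle), fitted in both directions against DMSO.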
# Sequence of Broad substrate specificity ATP-binding cassette transporter ABCG2 (Homo sapiens) (Q9UNQ0 whole entry, looked up): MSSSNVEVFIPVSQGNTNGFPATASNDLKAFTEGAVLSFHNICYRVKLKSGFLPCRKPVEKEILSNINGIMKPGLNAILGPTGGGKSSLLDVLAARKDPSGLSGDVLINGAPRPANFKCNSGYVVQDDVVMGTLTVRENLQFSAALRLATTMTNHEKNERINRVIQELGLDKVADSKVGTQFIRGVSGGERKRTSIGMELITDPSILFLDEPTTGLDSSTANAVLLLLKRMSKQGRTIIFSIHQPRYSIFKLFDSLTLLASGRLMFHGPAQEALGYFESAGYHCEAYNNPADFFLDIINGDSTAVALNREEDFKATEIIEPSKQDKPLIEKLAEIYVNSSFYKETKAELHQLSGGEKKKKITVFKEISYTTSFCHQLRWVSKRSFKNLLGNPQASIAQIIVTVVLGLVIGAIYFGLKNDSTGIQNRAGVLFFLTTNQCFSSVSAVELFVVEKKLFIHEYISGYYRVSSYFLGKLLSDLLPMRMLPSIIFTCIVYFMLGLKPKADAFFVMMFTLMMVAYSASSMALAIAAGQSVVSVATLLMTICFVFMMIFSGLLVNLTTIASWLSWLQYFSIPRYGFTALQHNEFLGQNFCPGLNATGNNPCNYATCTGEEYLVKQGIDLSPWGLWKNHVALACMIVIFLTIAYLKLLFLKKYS
compound,measurement,setting,value
O=S(=O)(O)C(F)(F)C(F)(F)C(F)(F)C(F)(F)C(F)(F)C(F)(F)C(F)(F)C(F)(F)F,AC50,[1],25 µM (active) and 42.3 µM (active) and 42.2 µM (active)
same,outcome,[1],inactive
same,AC50,[2],25.1 µM (active) and 33.2 µM (active)
same,outcome,[2],inactive
same,AC50,[3],26.5 µM (active) and 43.5 µM (active)
same,outcome,[3],inactive
same,AC50,[4],47.5 µM (active)
same,outcome,[4],inactive
same,AC50,[5],36 µM (active)
same,outcome,[5],inactive
same,AC50,[6],12.2 µM (active)
same,outcome,[6],inactive
same,AC50,[7],46.6 µM (active)
same,outcome,[7],inactive
same,outcome,[8],inactive
same,AC50,[9],10.6 µM (active) and 21.2 µM (active)
same,outcome,[9],inactive
same,outcome,[10],inactive
same,outcome,[11],inactive
same,outcome,[12],inactive
CCC(C)Nc1c([N+](=O)[O-])cc(C(C)(C)C)cc1[N+](=O)[O-] (stereo not given),outcome,[1],inactive
same,outcome,[2],inactive
same,outcome,[3],inactive
same,outcome,[4],inactive
same,outcome,[13],inactive
same,outcome,[5],inactive
same,outcome,[6],inactive
same,outcome,[7],inactive
same,outcome,[14],inactive
same,outcome,[8],inactive
same,outcome,[9],inactive
same,AC50,[15],72.9 µM (active)
same,outcome,[16],inactive
same,outcome,[17],inactive
same,outcome,[18],inactive
same,AC50,[10],3.41 µM (active)
same,AC50,[12],5.44 µM (active)
O=C1c2ccccc2C(=O)N1SC(Cl)(Cl)Cl,outcome,[1],inactive
same,outcome,[2],inactive
same,outcome,[3],inactive
same,outcome,[4],inactive
same,outcome,[5],inactive
same,outcome,[6],inactive
same,outcome,[7],inactive
same,outcome,[14],inactive
same,outcome,[8],inactive
same,outcome,[9],inactive
same,outcome,[15],inactive
same,outcome,[16],inactive
same,outcome,[17],inactive
same,outcome,[18],inactive
same,AC50,[11],27.3 µM (active)
CCOCN(C(=O)CCl)c1c(C)cccc1CC,AC50,[1],39 µM (active)
same,outcome,[2],inactive
same,outcome,[3],inactive
same,outcome,[4],inactive
same,outcome,[5],inactive
same,outcome,[6],inactive
same,outcome,[7],inactive
same,outcome,[8],inactive
same,AC50,[9],47.5 µM (active)
same,outcome,[17],inactive
same,outcome,[18],inactive
same,outcome,[10],inactive
same,outcome,[12],inactive
C#CCN1C(=O)COc2cc(F)c(N3C(=O)C4=C(CCCC4)C3=O)cc21,outcome,[1],inactive
same,outcome,[2],inactive
same,outcome,[3],inactive
same,outcome,[4],inactive
same,outcome,[5],inactive
same,outcome,[6],inactive
same,outcome,[7],inactive
same,outcome,[8],inactive
same,outcome,[17],inactive
C[C@H]1[C@H](c2ccc(Cl)cc2)SC(=O)N1C(=O)NC1CCCCC1,outcome,[1],inactive
same,outcome,[2],inactive
same,outcome,[3],inactive
same,outcome,[4],inactive
same,outcome,[5],inactive
same,outcome,[6],inactive
same,outcome,[7],inactive
same,outcome,[8],inactive
same,outcome,[9],inactive
same,outcome,[17],inactive
same,outcome,[18],inactive
same,outcome,[10],inactive
same,outcome,[12],inactive
O=[N+]([O-])c1c(Cl)c(Cl)c(Cl)c(Cl)c1Cl,outcome,[1],inactive
same,outcome,[2],inactive
same,outcome,[3],inactive
same,outcome,[4],inactive
same,outcome,[5],inactive
same,outcome,[6],inactive
same,outcome,[7],inactive
same,outcome,[8],inactive
same,outcome,[9],inactive
same,outcome,[17],inactive
same,outcome,[18],inactive
same,outcome,[10],inactive
O=[N+]([O-])/N=C1\NCCN1Cc1ccc(Cl)nc1,outcome,[1],inactive
same,outcome,[19],inactive
same,outcome,[2],inactive
same,outcome,[3],inactive
same,outcome,[4],inactive
same,outcome,[5],inactive
same,outcome,[6],inactive
same,outcome,[7],inactive
same,outcome,[9],inactive
same,outcome,[17],inactive
same,outcome,[18],inactive
same,outcome,[10],inactive
same,outcome,[12],inactive
CC[C@H](C)[C@H]1O[C@]2(C=C[C@@H]1C)C[C@@H]1C[C@@H](C/C=C(\C)[C@@H](O[C@H]3C[C@H](OC)[C@@H](O[C@H]4C[C@H](OC)[C@@H](O)[C@H](C)O4)[C@H](C)O3)[C@@H](C)/C=C/C=C3\CO[C@@H]4[C@H](O)C(C)=C[C@@H](C(=O)O1)[C@]34O)O2 (tested in a mixture with another compound),AC50,[1],8.9 µM (active)
same,AC50,[2],934 nM (active)
same,outcome,[3],inactive
same,outcome,[4],inactive
same,outcome,[5],inactive
same,outcome,[6],inactive
same,outcome,[7],inactive
same,outcome,[8],inactive
same,outcome,[9],inactive
same,outcome,[17],inactive
same,outcome,[18],inactive
CCOC1Oc2ccc(OS(C)(=O)=O)cc2C1(C)C (stereo not given),outcome,[1],inactive
same,outcome,[2],inactive
same,outcome,[3],inactive
same,outcome,[4],inactive
same,outcome,[5],inactive
same,outcome,[6],inactive
same,outcome,[7],inactive
same,outcome,[20],inactive
same,outcome,[14],inactive
same,outcome,[8],inactive
same,outcome,[9],inactive
same,AC50,[15],84.8 µM (active)
same,outcome,[16],inactive
same,outcome,[17],inactive
same,AC50,[10],3.97 µM (active)
COP(=S)(OC)Oc1ccc(SC)c(C)c1,outcome,[1],inactive
same,outcome,[2],inactive
same,outcome,[3],inactive
same,outcome,[4],inactive
same,outcome,[5],inactive
same,outcome,[6],inactive
same,outcome,[7],inactive
same,outcome,[8],inactive
same,outcome,[9],inactive
same,AC50,[10],5.13 µM (active)
same,AC50,[11],34.3 µM (active)
same,AC50,[12],5.14 µM (active)
